# According to PubChem BioAssay (NCI):
# Compounds without any hit were thinned out: in the full panel of roughly 79,000, 15% have a hit. Unmarked numbers belong to inactive results. Calls of active or inactive are those of the source. No stated cut-off is given here; in the data, active means growth inhibition above about 70%; inactive means the rest.
# Assay: NCI Yeast Anticancer Drug Screen. Data for the mlh1 rad18 strain (AID 175)
# Settings: S. cerevisiae mlh1 rad18 strain growth inhibition; at 50.0 µM; stronger effect = higher value
# Method in brief: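 Steps: expose repair-defective yeast to compound; measure growth; express inhibition against vehicle-treated controls.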
row,SMILES,growth inhibition
1,Nc1ncnc(N2CCOCC2)c1N,83.5% (active)
2,CN(C)c1ccc2c(NCCCCCCNc3ccnc4cc(N(C)C)ccc34)ccnc2c1,-5.8%
3,CC(C)N=Cc1cc(Br)cc(Br)c1O.CC(C)N=Cc1cc(Br)cc(Br)c1O.[Co],88.7% (active)
4,O=C1c2ccc(O)cc2C(=O)c2c1ccc(O)c2O,77.4% (active)
5,COc1cc2c[n+](C)c3c4cc(OC)c(OCc5ccccc5)cc4c(OCc4ccccc4)cc3c2cc1OC,65.8%
6,O=C(Nc1ccc(Cl)cc1)OCC1C2C=CC(C2)C1CO (stereo not given),77.8% (active)
7,Cn1nc(-c2ccccc2NC(=O)C(F)(F)F)c(=O)n(C)c1=S,73.9% (active)
8,OCc1c2c(cc3c1CC1(C3)Cc3cc4c(c(CO)c3C1)CCC4)CCC2,27.4%
9,O=C(C[n+]1ccccc1)N=N/C(C(=O)Nc1c(Cl)c(O)c2ccccc2c1O)=C1/C(=O)Oc2cc(O)ccc2C1=O,94.6% (active)
10,Cc1cc(Cl)c(O)c(-c2cc(-c3ccccc3O)c(C#N)c(N)n2)c1,55%
11,CCCCNc1ncc(OCC)c(NCCCC)n1,77.7% (active)
12,C#CCCCCCOC(=O)c1cc([N+](=O)[O-])cc([N+](=O)[O-])c1,98% (active)
13,C=C(C)C1(C(=O)OCC(Cl)(Cl)Cl)NC(=O)C(NC(=O)COc2ccccc2)=CO1 (stereo not given),93% (active)
14,Cc1ccc(SCC#CC#CCS(=O)c2ccc(C)cc2)cc1 (stereo not given),97.6% (active)
15,CCCCCCCCCCCCCCCC1C(N)C(=O)N(C)N1C (stereo not given),90.4% (active)
16,O=c1c(O)cc2c(O)oc3c(=O)c(O)c(O)c4c(O)oc1c2c43,66.2%
17,CCCCN(CCCC)CCNc1ccc(NS(=O)(=O)c2ccccc2)c2sc3ccccc3c(=O)c12,95.3% (active)
18,CCOC(=O)CC(N)CC(=O)OCC,44.5%
19,O=c1cc(Cl)c(Cl)nn1-c1ccccc1,41.2%
20,CC(=O)Nc1ccc(-c2ccccc2)cc1[N+](=O)[O-],41.7%

row,SMILES,growth inhibition
1,O=C1OC(c2ccccc2)N/C1=C\c1ccc2c(c1)OCO2 (stereo not given),-6.95%
2,CCOc1c(N=Nc2ccc(Cl)cc2)c(-c2ccccc2)nn1C(=S)S,94.4% (active)
3,BrCN(CBr)c1ccc2c(c1)Cc1cc(Br)ccc1-2,74.3% (active)
4,COc1cc(NCCCCCCCC2CCCCN2)c2ncccc2c1 (stereo not given),98.4% (active)
5,Cc1cc(Br)cc(C)c1NC(=O)C(=O)C(C(=O)c1ccc2ccccc2c1)C1OC(=O)c2ccccc21 (stereo not given),31.8%
6,O=Cc1cc2c(s1)C(=O)c1sccc1C2=O,90.3% (active)
7,C=C1CC2(CC(C(C)C)CCC2C)OC1=O (stereo not given),2.3%
8,CCSC(=Nc1nc2ccc(NC(C)=O)cc2s1)SCC,97.5% (active)
9,CCOc1ccc2c(c1)n([O-])c1cc(Br)ccc1[n+]2=O,85.8% (active)
10,CCCCC(CCCC)=NNC(=S)SC,56.9%
11,COc1ccc2c(c1)CCc1c(CO)c(COC(=O)NC(C)C)n(C)c1-2,88.8% (active)
12,CSc1cc2c(cc1N)Cc1ccccc1-2,97.3% (active)
13,O=C1C=C(c2ccccc2)OC(c2ccccc2)C1 (stereo not given),27.3%
14,CCOc1ccc2nc([NH-])sc2c1.CCOc1ccc2nc([NH-])sc2c1.[Cl][Pt+2][Cl],62.1%
15,Cc1nc2c(Cl)nc(Cl)nc2s1,98.2% (active)
16,Cc1cc(O)n(Cc2ccccc2)c(=O)c1,67.1%
17,NCCC1=CCCCC1,90% (active)
18,CCOC(=O)/C(=C\n1c(=O)sc2ccccc21)C(=O)c1ccccc1,36.2%
19,Cc1ccc(S(=O)(=O)Nc2ccccc2C=O)cc1,99.1% (active)
20,CC1COC(c2cn[nH]c2C(N)=O)C1O (stereo not given),7.65%
